Among the data in PubChem BioAssay are z-score and composite z-score values, retold here.

Molecules are shown by their SMILES. The source made the active and inactive calls. Unless noted, no rule for the calls is given here.

The nature of assay [1]: A549 cell viability effects, profiling panel, calcein-AM fluorescence, 48 h, basal (AID 1162). Also: test concentration not given here. Particulars: higher = more signal.
Assay [2] can be described thus: adipocyte viability effects, profiling panel, cell-based, 3T3-L1 adipocytes, calcein-AM fluorescence, 48 h, basal (AID 1163). Also: test concentration not given here. The settings on record: 3T3-L1 adipocytes viability, higher = more signal.
The nature of assay [3]: HepG2 cell viability effects, profiling panel, calcein-AM fluorescence, 48 h, basal (AID 1164). Also: test concentration not given here. Particulars: higher = more signal.
A short description of assay [4]: MM1S cell viability effects, profiling panel, calcein-AM fluorescence, 48 h, basal (AID 1165).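 Also: viability of MM1S multiple myeloma cells under basal unstimulated conditions; test concentration not given here.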 The settings on record: higher = more signal.
Assay [5] can be described thus: basal RPMI8226 viability, no added stimulus, profiling panel, cell-based, calcein-AM fluorescence, 48 h, PK04 Diversity Set (AID 1166).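 Also: cells grown under basal conditions without added stimulus; test concentration not given here.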 Particulars: RPMI8226 myeloma viability, higher = more signal.
Assay [6] can be described thus: basal HepG2 mitochondrial membrane potential changes, profiling panel, cell-based, JC-1 fluorescence, 24 h, 100 nL compound (AID 1167). Also: test concentration not given here. Particulars: higher = more signal.
Assay [7] can be described thus: basal 3T3-L1 adipocyte mitochondrial potential changes, profiling panel, cell-based, JC-1 fluorescence, 3T3-L1 adipocytes, 24 h, 100 nL compound (AID 1168). Also: test concentration not given here. The settings on record: JC-1 mitochondrial fluorescence, higher = more signal, called active from +8 up or from −8 down.
Assay [8] in a line: basal RPMI8226 mitochondrial membrane potential changes, profiling panel, cell-based, JC-1 fluorescence, 24 h, 100 nL compound (AID 1169). Also: test concentration not given here. The settings on record: RPMI8226 myeloma, JC-1 mitochondrial potential fluorescence, higher = more signal.
Assay [9] is described as follows: basal MM1S mitochondrial membrane potential changes, profiling panel, cell-based, JC-1 fluorescence, 24 h, 100 nL compound (AID 1170). Also: test concentration not given here. Particulars: higher = more signal.
Assay [10] is described as follows: A549 lung cancer cell viability effects, profiling panel, resazurin fluorescence, 24 h, PK04 Diversity Set (AID 1171). Also: test concentration not given here. Particulars: higher = more signal, called active from +8 up or from −8 down. (Resazurin is reduced to fluorescent resorufin, in cell work by metabolically active cells.)
Assay [11] can be described thus: HepG2 liver cancer cell viability effects, profiling panel, resazurin fluorescence, 24 h, PK04 Diversity Set (AID 1172). Also: test concentration not given here. Particulars: higher = more signal.
The nature of assay [12]: basal S. cerevisiae growth modulation, no modifier, primary screen, OD600, strain BY4716, 24 h, basal condition (AID 1173). The settings on record: OD600, 24 h, higher = more signal, called active from +8 up or from −8 down.
A short description of assay [13]: MM1S myeloma cell viability, profiling panel, resazurin fluorescence, basal, 24 h, PK04 Diversity Set (AID 1174).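 Also: MM1S multiple myeloma cell line; test concentration not given here.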 Particulars: higher = more signal, called active from +8 up or from −8 down.
Assay [14] addresses Dihydroorotate dehydrogenase (quinone), mitochondrial (Plasmodium falciparum (isolate 3D7)) (UniProt Q08210). Briefly: PfDHODH enzyme inhibitors, primary screen, biochemical, C-terminal His tag, absorbance 600 nm (AID 1175).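 Also: recombinant parasite enzyme with a five histidine tag at its C terminus; test concentration not given here.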 Particulars: DCIP absorbance 600 nm, higher = more signal, called active from +8 up or from −8 down.
Assay [15] in a line: P. aeruginosa biofilm formation inhibitors, primary screen, strain PAO1, LB-PBS medium, absorbance 600 nm (AID 1176). Also: test concentration not given here. Particulars: P. aeruginosa PAO1 growth/biofilm, A600, 12 h; higher = more signal.
Assay [16] in a line: S. cerevisiae RM11-1a growth modifiers, primary screen, strain RM11-1a, OD600, basal, 24 h (AID 1177).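 Also: cultures grown under basal conditions with no added stressor; test concentration not given here.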 The settings on record: OD600, 24 h, higher = more signal, called active from +8 up or from −8 down.
The nature of assay [17]: E. coli acrAB mutant growth effects, primary screen, E. coli filamentation inducers, strain DRC39, OD650, 24 h (AID 1178).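 Also: growth measured as culture turbidity by optical density at 650 nm; test concentration not given here.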 Particulars: higher = more signal, called active from +8 up or from −8 down.
Assay [18] in a line: E. coli acrAB mutant growth effects, primary screen, E. coli filamentation inducers, strain DRC39, OD650, 48 h (AID 1179).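 Also: screen aims at cell division blockers that make cells filament.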 Particulars: E. coli DRC39 delta-acrAB growth, higher = more signal, called active from +8 up or from −8 down.
Assay [19] in a line: RPMI8226 myeloma cell viability, profiling panel, resazurin fluorescence, basal, 24 h, PK04 Diversity Set (AID 1180).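 Also: RPMI8826 multiple myeloma cell line at 5000 cells per well; test concentration not given here.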 The settings on record: higher = more signal.
For assay [20], the target named is E3 ubiquitin-protein ligase XIAP (Homo sapiens) (UniProt P98170). Briefly: XIAP binders, primary screen, biophysical, small-molecule microarray, fluorescence 635 nm (AID 1181).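 Also: score merges 667 nm emission and signal to noise over triplicate slides.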 Particulars: small-molecule microarray binding, higher = more signal.
Sequence of E3 ubiquitin-protein ligase XIAP (Homo sapiens) (P98170 whole entry, looked up): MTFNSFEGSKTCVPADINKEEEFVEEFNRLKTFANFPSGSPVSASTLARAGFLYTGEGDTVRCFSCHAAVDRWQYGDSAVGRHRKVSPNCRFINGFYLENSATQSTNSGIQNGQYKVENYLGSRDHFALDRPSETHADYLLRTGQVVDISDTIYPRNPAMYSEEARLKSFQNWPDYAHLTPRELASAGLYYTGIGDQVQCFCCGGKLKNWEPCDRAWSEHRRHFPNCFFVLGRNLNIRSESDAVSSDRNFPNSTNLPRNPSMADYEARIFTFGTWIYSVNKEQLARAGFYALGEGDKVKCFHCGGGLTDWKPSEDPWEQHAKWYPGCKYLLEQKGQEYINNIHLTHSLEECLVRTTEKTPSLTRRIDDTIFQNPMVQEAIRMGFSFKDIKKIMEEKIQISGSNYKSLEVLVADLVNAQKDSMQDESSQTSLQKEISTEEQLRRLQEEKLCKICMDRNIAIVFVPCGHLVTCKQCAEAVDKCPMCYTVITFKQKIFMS

Sequence of Dihydroorotate dehydrogenase (quinone), mitochondrial (Plasmodium falciparum (isolate 3D7)) (Q08210 whole entry, looked up): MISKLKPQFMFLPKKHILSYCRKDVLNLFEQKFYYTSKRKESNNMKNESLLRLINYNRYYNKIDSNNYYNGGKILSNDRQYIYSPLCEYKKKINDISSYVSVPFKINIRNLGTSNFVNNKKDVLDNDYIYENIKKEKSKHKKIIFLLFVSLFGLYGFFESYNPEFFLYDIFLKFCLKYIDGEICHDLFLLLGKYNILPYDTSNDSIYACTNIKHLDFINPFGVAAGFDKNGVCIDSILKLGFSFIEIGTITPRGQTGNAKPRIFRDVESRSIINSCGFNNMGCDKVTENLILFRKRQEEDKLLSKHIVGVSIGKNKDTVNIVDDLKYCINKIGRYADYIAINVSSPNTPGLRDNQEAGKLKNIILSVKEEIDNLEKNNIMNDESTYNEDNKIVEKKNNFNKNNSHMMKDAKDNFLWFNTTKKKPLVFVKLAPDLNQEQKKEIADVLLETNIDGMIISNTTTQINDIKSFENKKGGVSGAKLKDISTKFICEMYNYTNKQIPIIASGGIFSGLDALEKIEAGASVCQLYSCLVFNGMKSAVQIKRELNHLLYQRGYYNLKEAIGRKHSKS

For `O=C1CS(=O)(=O)C(c2cccc([N+](=O)[O-])c2)N1c1ccccc1` (stereo not given), the z-score in assay [1] is 1.02; in [2] it was 0.116; in [3] it was 1.46; in assay [4], 0.637; in assay [5] it was 1.22; in assay [6], 1.24. For the same compound, the z-score in assay [7] is -0.662 (inactive); in assay [8], -0.141; in assay [9], 2.21; in assay [10] it was 0.0249 (inactive); in assay [11], 0.946; in assay [12], -1.3 (inactive). Besides, the z-score was 0.973 (inactive) in [13]; 0.627 (inactive) in assay [15]; -0.818 (inactive) in assay [16]; 1.16 (inactive) in [17]; 1.21 (inactive) in [18]; 0.511 in assay [19]. The composite z-score in assay [14] was -1.21 (inactive); in assay [20], 0.0055.
Consider `O=C(O)[C@@H]1C[C@@H]2C(=O)N3CCC[C@H]3C(=O)N2[C@@H]1c1ccc(O)cc1`, for which the z-score in assay [1] was -0.335; in [2] it was 1.13; in assay [3], -0.763; in assay [4] it was -3.42; in assay [5] it was 0.0242; in assay [6] it was 0.0357. Also, the z-score in [7] is -0.184 (inactive); in [8], -0.704; in assay [9] it was -1.34; in assay [10], -0.609 (inactive); in assay [11], -0.155; in [12], -1.8 (inactive). For the same compound, the z-score is -0.695 (inactive) in [13]; 1.03 (inactive) in assay [15]; -0.113 (inactive) in assay [16]; 0.437 (inactive) in assay [17]; -0.535 (inactive) in assay [18]; 0.16 in [19]. Also, the composite z-score in assay [14] was -1.7 (inactive); in assay [20], 0.0721.
With `C#CCN([C@@H](Cc1ccccc1)C(=O)OC)[C@@H](/C=C/C1CC1)[C@H](O)Cc1ccccc1`, the z-score in [1] is -1.03; in assay [2], -0.347; in assay [3] it was -1.38; in [4], -3.12; in assay [5], -2.25; in assay [6], 0.993. The z-score in assay [7] is -0.21 (inactive); in assay [8] it was -1.03; in [9], -1.51; in [10], 2.25 (inactive); in assay [11], 0.454; in assay [12] it was -0.0746 (inactive). The z-score in [13] is 1.4 (inactive); in assay [15], -0.189 (inactive); in assay [16], 0.0421 (inactive); in [17], -0.622 (inactive); in assay [18], 0.03 (inactive); in assay [19] it was 0.659. For the same compound, the composite z-score in [14] was -0.371 (inactive); in [20], -0.175.
With `COc1ccccc1CN1C(=O)c2ccccc2[C@](Cc2ccccc2I)(C(=O)O)[C@@H]1c1ccc(CO)cc1`, the z-score in assay [1] is 1.14; in assay [2] it was -1.03; in assay [3], 0.235; in [4] it was -0.616; in [5], -1.7; in [6] it was -0.199. For the same compound, the z-score in [7] was -0.205 (inactive); in assay [8], -0.151; in assay [9] it was -0.177; in assay [10], -0.17 (inactive); in [11], -0.569; in assay [12], -1.49 (inactive). Moreover, the z-score in assay [13] was -0.0504 (inactive); in [15], 0.416 (inactive); in assay [16], 0.0183 (inactive); in assay [17], 0.706 (inactive); in assay [18] it was 0.602 (inactive); in [19], 0.437. Besides, the results for the composite z-score in assay [14] and in assay [20] were -0.0436 (inactive) and 0.133, respectively.
For the compound `CCCC[C@@H]1C[C@H]1[C@@H](NC(=O)c1cccs1)c1ccccc1C(F)(F)F`, the z-score in assay [1] is 0.11; in assay [2] it was -0.556; in [3], -0.305; in [4] it was -0.6; in assay [5] it was -1.72; in [6], -2.45. In addition, the z-score was -1.22 (inactive) in [7]; -0.307 in [8]; -1.24 in assay [9]; -0.462 (inactive) in [10]; -0.119 in [11]; 0.866 (inactive) in assay [12]. Also, the z-score is -0.186 (inactive) in assay [13]; 0.591 (inactive) in [15]; 0.742 (inactive) in assay [16]; -0.561 (inactive) in assay [17]; -0.469 (inactive) in assay [18]; 0.276 in assay [19]. The composite z-score in assay [14] is -0.271 (inactive); in assay [20], 0.99.
For the compound `C=C(/C(=C/C[C@H](OC(C)=O)c1ccc(CO)o1)c1cnc2ccccc2c1)C(C)C`, the z-score in [1] was -0.166; in assay [2] it was 0.283; in assay [3], -0.7; in assay [4], -1.36; in [5] it was -1.47; in [6] it was -1.36. For the same compound, the z-score in assay [7] was -0.524 (inactive); in assay [8] it was 0.867; in assay [9], 0.246; in [10] it was 0.643 (inactive); in assay [11] it was 0.523; in assay [12] it was -0.269 (inactive). The z-score in assay [13] was -0.575 (inactive); in assay [15], 0.898 (inactive); in [16], 0.376 (inactive); in assay [17], 0.307 (inactive); in [18], -0.219 (inactive); in [19] it was -0.659. Also, the composite z-score in assay [14] is -7.07 (inactive); in [20], -0.0095.
On to `C=C(COC)C(=O)CC[C@@H](OC(C)=O)c1cccc(OCCO)c1`, for which the z-score is 0.851 in [1]; 0.617 in [2]; -0.4 in assay [3]; -3.46 in assay [4]; -0.496 in assay [5]; -0.0521 in assay [6]. The z-score in assay [7] was -0.196 (inactive); in assay [8], 0.0392; in assay [9] it was -0.274; in [10], 0.387 (inactive); in [11] it was -0.434; in assay [12] it was 0.823 (inactive). For the same compound, the z-score in assay [13] is -0.0743 (inactive); in assay [15] it was -0.329 (inactive); in assay [16] it was 1.17 (inactive); in assay [17] it was 0.858 (inactive); in assay [18], 0.503 (inactive); in assay [19], -0.929. Moreover, the composite z-score in [14] was 0.0704 (inactive); in [20], -0.263.
For the compound `COc1ccc([Si](C)(C)[C@H]2[C@H](CC(=O)N(CCO)Cc3ccccc3)O[C@@]3(C(=O)N(C)c4c(Br)cc(C)cc43)[C@@H]2C)cc1`, the z-score in [1] was -3.51; in [2], -0.346; in assay [3], -4.11; in assay [4], -2.75; in assay [5], -4.66; in assay [6], -2.26. Also, the z-score in assay [7] is 0.0268 (inactive); in assay [8], -1.07; in [9] it was -2.16; in assay [10], -1.02 (inactive); in assay [11] it was -1.86; in assay [12], -2.5 (inactive). Moreover, the z-score is -2.84 (inactive) in [13]; 1.94 (inactive) in [15]; 0.257 (inactive) in assay [16]; 1.32 (inactive) in [17]; 0.677 (inactive) in [18]; -5.31 in assay [19]. Moreover, the figures for the composite z-score in assay [14] and in assay [20] were -0.474 (inactive) and 0.868, respectively.
On to `CC#CCO[Si](C#Cc1ccccc1)(C(C)C)C(C)C`, for which the z-score in assay [1] is -0.511; in assay [2], -0.458; in assay [3] it was -0.175; in assay [4], -0.806; in assay [5], -1.83; in [6], -1.51. The z-score in assay [7] was -0.628 (inactive); in assay [8], -0.845; in [9] it was -1.3; in assay [10] it was -0.537 (inactive); in assay [11], -0.112; in assay [12] it was -15.6 (active). In addition, the z-score in assay [13] is -0.632 (inactive); in assay [15], 0.219 (inactive); in assay [16], 0.201 (inactive); in assay [17], -0.244 (inactive); in assay [18] it was -0.032 (inactive); in [19], -0.67. The values for the composite z-score in assay [14] and in assay [20] were 0.108 (inactive) and -0.127, respectively.
